Measurements taken from the supplement of paper PMC3545927.
This is one part of the list. The hit rate among all sequences tested is not known here.

Target: furin, P09958
Assay: furin cleavage Z-score vs untreated control; higher = more cleavage, active = 3.5 or more, inactive = 1 or less, 8 variable residues between constant flanks
Summary of the method: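 The cleavage Z-score was derived for purified furin acting on 8-mer peptides held on magnetic beads and fused to a cDNA oligonucleotide. Digests lasted 7.5, 15 or 30 min at 1:10 enzyme:substrate in 50 mM HEPES pH 7.5 with CaCl2 and NaCl. Sequencing counts of released DNA, log-transformed against furin-free reactions, were lowess-adjusted and scaled by median absolute deviation.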

Chain of furin, P09958 (P09958 whole entry): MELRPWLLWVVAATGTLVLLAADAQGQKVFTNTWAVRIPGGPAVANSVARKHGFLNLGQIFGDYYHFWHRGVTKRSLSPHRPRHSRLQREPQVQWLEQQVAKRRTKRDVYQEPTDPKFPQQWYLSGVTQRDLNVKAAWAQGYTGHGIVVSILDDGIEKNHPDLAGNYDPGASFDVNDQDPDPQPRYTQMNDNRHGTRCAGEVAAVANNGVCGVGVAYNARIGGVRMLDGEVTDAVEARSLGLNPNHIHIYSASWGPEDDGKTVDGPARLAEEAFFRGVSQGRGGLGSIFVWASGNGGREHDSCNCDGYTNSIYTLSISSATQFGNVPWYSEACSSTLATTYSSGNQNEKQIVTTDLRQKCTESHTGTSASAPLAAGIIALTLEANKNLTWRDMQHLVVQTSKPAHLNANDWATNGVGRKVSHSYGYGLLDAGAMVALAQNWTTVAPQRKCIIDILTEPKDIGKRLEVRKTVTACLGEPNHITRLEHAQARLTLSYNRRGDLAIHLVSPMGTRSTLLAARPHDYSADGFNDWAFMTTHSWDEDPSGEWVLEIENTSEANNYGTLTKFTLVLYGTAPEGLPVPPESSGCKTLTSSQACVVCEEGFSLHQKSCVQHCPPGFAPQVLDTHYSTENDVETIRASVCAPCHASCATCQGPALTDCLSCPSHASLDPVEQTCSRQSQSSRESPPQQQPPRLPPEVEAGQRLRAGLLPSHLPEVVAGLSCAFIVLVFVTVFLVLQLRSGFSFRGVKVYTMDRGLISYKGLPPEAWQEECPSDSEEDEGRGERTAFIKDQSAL

Sequence | furin cleavage Z-score (7.5 min) | furin cleavage Z-score (15 min) | furin cleavage Z-score (30 min)
CAVTPCSGSWAGNASASA [HC1830] | -0.794 (inactive) | -0.739 (inactive) | -0.453 (inactive)
CATAQRHRRYAGNASASA [FS-628] | 8.01 (active) | 10.1 (active) | 9.56 (active)
CAKDSRFFRYAGNASASA [FS-808] | 0.318 (inactive) | -0.509 (inactive) | 1.08
CAAKAKRRRSAGNASASA [FS-744] | 10.8 (active) | 11.8 (active) | 8.83 (active)
CAEKAVERRSAGNASASA [FS-1191] | 0.591 (inactive) | 2.02 | 0.505 (inactive)
CAGNITRVESAGNASASA [HC1280] | -0.34 (inactive) | -0.548 (inactive) | 1.72
CAPEARLRRVAGNASASA [FS-839] | 0.0356 (inactive) | 3.09 | 2.39
CARFARLRRVAGNASASA [FS-853] | 4.92 (active) | 7.36 (active) | 5.85 (active)
CAYVSRLRRVAGNASASA [FS-1441] | 4.8 (active) | 5.42 (active) | 4.8 (active)
CALVCCSMSYAGNASASA [HC1985] | -0.475 (inactive) | -0.242 (inactive) | 0.0858 (inactive)
CAHGPTPLLYAGNASASA [HC970] | -1.77 (inactive) | -1.23 (inactive) | -0.927 (inactive)
CARFKKNAGLAGNASASA [FS-2258] | 0.96 (inactive) | -0.927 (inactive) | 0.128 (inactive)
CARGKRELRMAGNASASA [FS-2933] | 7.15 (active) | 8.97 (active) | 10 (active)
CAAACRAAGLAGNASASA [HC1521] | -0.658 (inactive) | -1.9 (inactive) | -0.337 (inactive)
CARGKRFRPRAGNASASA [FS-2209] | -0.464 (inactive) | 0.0565 (inactive) | 0.308 (inactive)
CARGKREAGLAGNASASA [FS-1950] | 10.7 (active) | 12 (active) | 9.85 (active)
CADVKFPGGGAGNASASA [HC171] | -0.433 (inactive) | -1.81 (inactive) | -2.39 (inactive)
CACLVDYPYRAGNASASA [HC464] | -1.54 (inactive) | -2.22 (inactive) | 0.308 (inactive)
CATRGRQPRVAGNASASA [FS-1575] | 0.424 (inactive) | 0.857 (inactive) | 1.04
CACSRRKPRDAGNASASA [FS-752] | 11.2 (active) | 11.6 (active) | 9.05 (active)
CAKMQRAPRDAGNASASA [FS-451] | -0.25 (inactive) | -0.389 (inactive) | -0.0248 (inactive)
CAPKRRKPRVAGNASASA [FS-1242] | 8.95 (active) | 11.6 (active) | 8 (active)
CAPPGRMCRVAGNASASA [FS-1549] | 0.819 (inactive) | 0.646 (inactive) | 1.21
CAQKGRKPRDAGNASASA [FS-1056] | 15 (active) | 14.9 (active) | 10.2 (active)
CAPCRRKPRDAGNASASA [FS-838] | 14.7 (active) | 14.2 (active) | 11.5 (active)
CAVVQCSMSYAGNASASA [HC2042] | 0.93 (inactive) | 0.804 (inactive) | 0.223 (inactive)
CASMSYSWTGAGNASASA [HC1371] | -1.4 (inactive) | -0.78 (inactive) | -0.275 (inactive)
CAVVCCSMMYAGNASASA [HC2066] | 0.37 (inactive) | -1.1 (inactive) | -0.477 (inactive)
